Assay [1] has as its target Cell division control protein 42 homolog (Homo sapiens) (UniProt P60953). In words: inhibition of fluorescent GTP binding to constitutively active Cdc42 – biochemical, multiplex bead flow cytometry, Bodipy-FL-GTP, dose response (AID 1333;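 active = fitted half-maximal concentration within the tested dose range, moderate curve steepness, a statistically real signal drop, and little compound fluorescence or tag-binding interference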). On the technique in general: In flow cytometry, cells or beads pass a laser one at a time.
Assay [2] has the same target. In words: inhibition of fluorescent GTP binding to wildtype Cdc42 – biochemical, multiplex bead flow cytometry, Bodipy-FL-GTP, dose response (AID 1334;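 active = fitted half-maximal concentration within the tested range, moderate curve steepness, significant signal drop, and little compound fluorescence or bead-linkage interference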). The following applies: bead-based flow cytometry, Bodipy-FL-GTP binding to GST-Cdc42; at 100 µM (top of the series) unless noted.
The target of assay [3] is GTPase HRas (Homo sapiens) (UniProt P01112). In words: Ras wt fluorescent GTP loading blockade – biochemical, wildtype, multiplex bead flow cytometry, dose response (AID 1335). The following applies: bead-based flow cytometry, Bodipy-GTP binding to GST-Ras; at 100 µM (top of the series) unless noted.
Sequence of GTPase HRas (Homo sapiens) (P01112 whole entry, looked up): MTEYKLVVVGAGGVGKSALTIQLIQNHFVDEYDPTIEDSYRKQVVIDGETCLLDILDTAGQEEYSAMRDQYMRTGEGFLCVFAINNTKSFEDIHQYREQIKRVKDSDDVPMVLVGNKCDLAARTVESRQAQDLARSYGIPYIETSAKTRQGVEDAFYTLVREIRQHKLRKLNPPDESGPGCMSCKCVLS
Assay [4] concerns Ras-related protein Rab-7a (dog), GTP binding. In words: blockers of fluorescent GTP binding to Rab7 – biochemical, wildtype, multiplex bead flow cytometry, dose response (AID 1336; call rule not given here).
Assay [5] deals with Ras-related C3 botulinum toxin substrate 1 (Homo sapiens) (UniProt P63000). In words: inhibition of wildtype Rac1 nucleotide loading – biochemical, multiplex bead flow cytometry, dose response (AID 1340;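 active = dose curve with midpoint inside tested range, moderate steepness, plateau gap beyond fit error, low compound glow and bead-link interference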). The following applies: GST-Rac1 beads, Bodipy-FL-GTP binding; at 100 µM (top of the series) unless noted.
For assay [6], the target named is GTPase HRas (Homo sapiens) (UniProt P01112). In words: blockade of GTP loading onto mutant Ras – biochemical, activated mutant, multiplex bead flow cytometry, dose response (AID 1341;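 active = dose-response curve with midpoint inside the tested range, moderate steepness, significant amplitude and little compound fluorescence or bead-attachment interference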;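 note: GST-tagged constitutively activated Ras mutant immobilized on beads and multiplexed with other GTPases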).

Molecules are shown by their SMILES. For part of these data: Entries with a potency or affinity are not part of this list. The source made the active and inactive calls.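 Rule for the calls, unless noted: active = fitted half-maximal concentration within 10 nM to 100 µM, steepness 0.5 to 2, significant signal drop, low assay interference; inactive = the rest.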

Sequence of Cell division control protein 42 homolog (Homo sapiens) (P60953 whole entry, looked up): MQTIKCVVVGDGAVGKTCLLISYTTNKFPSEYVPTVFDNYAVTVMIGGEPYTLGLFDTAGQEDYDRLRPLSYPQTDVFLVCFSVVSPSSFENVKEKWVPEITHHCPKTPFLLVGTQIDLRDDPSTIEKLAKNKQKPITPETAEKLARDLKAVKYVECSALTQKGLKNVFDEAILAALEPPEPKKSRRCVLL

`COc1cccc(/C=N/Nc2nn3cnnc3c3ccccc23)c1O`: the compound was called inactive in assay [1], in assay [4] and in assay [6]. In assay [2], this compound registered a fluorescence, percent of control (lower = inhibition) of 35.9%. This compound displayed a GTP binding, percent of control in assay [3] of 44.6%. The GTP binding signal, raw median fluorescence (lower = inhibition) (MCF (arbitrary fluorescence units)) in assay [5] was determined as 126.
On to `COc1cc2c(cc1OC)-c1cc(NCc3ccccn3)nc(=O)n1CC2`, for which the compound was classed as inactive in assay [1], in assay [4] and in assay [6]. This compound returned a fluorescence, percent of control (lower = inhibition) in assay [2] of 30.7%. The compound further registered a GTP binding, percent of control in assay [3] of 68.3%. The compound also gave a GTP binding signal, raw median fluorescence (lower = inhibition) (MCF (arbitrary fluorescence units)) in assay [5] of 182.
As to `C=CCN1C(=NC(=O)CCCC(=O)O)SC2CS(=O)(=O)CC21` (stereo not given), the call in assay [1], in assay [4] and in assay [6] was inactive. The fluorescence, percent of control (lower = inhibition) in assay [2] was 38.3%. In assay [3], this compound displayed a GTP binding, percent of control of 85.7%. In assay [5], this compound registered a GTP binding signal, raw median fluorescence (lower = inhibition) (MCF (arbitrary fluorescence units)) of 312.
Take `O=C(O)CC/C(=C\c1ccccc1[N+](=O)[O-])c1nc2ccccc2s1`: the outcome in assay [1], in assay [4] and in assay [6] was inactive. The compound further gave a fluorescence, percent of control (lower = inhibition) in assay [2] of 30.2%. In addition, the GTP binding, percent of control in assay [3] was 81.6%. Also, the GTP binding signal, raw median fluorescence (lower = inhibition) (MCF (arbitrary fluorescence units)) in assay [5] was found to be 248.
In the case of `COc1cccc(C(=O)O)c1OCc1ccccc1Br`, the compound was classed as inactive in assay [1], in assay [4] and in assay [6]. In assay [2], this compound registered a fluorescence, percent of control (lower = inhibition) of 57%. Further, the GTP binding, percent of control in assay [3] worked out at 201%. Besides, in assay [5], the GTP binding signal, raw median fluorescence (lower = inhibition) (MCF (arbitrary fluorescence units)) stood at 53.6.
Take `O=C(O)c1ccc(COc2cccc(Cl)c2)o1`: the call in assay [1], in assay [4] and in assay [6] was inactive. This compound gave a fluorescence, percent of control (lower = inhibition) in assay [2] of 60.1%. In assay [3], the GTP binding, percent of control amounted to 87%. The same compound gave a GTP binding signal, raw median fluorescence (lower = inhibition) (MCF (arbitrary fluorescence units)) in assay [5] of 32.8.
Consider `Cc1ccc(NC(=S)NNC(=O)c2cn(C)nc2C)cc1`, for which the result in assay [1], in assay [4] and in assay [6] was inactive. This compound came in with a fluorescence, percent of control (lower = inhibition) in assay [2] of 83.7%. The GTP binding, percent of control in assay [3] was 166%. Moreover, in assay [5], the GTP binding signal, raw median fluorescence (lower = inhibition) (MCF (arbitrary fluorescence units)) amounted to 180.
`COc1cccc(-n2c(SCC(=O)NCCC3=CCCCC3)nc3n[nH]c(C)c3c2=N)c1`: the call in assay [1], in assay [4] and in assay [6] was inactive. In assay [2], this compound yielded a fluorescence, percent of control (lower = inhibition) of 70.4%. In assay [3], this compound came in with a GTP binding, percent of control of 132%. Moreover, the GTP binding signal, raw median fluorescence (lower = inhibition) (MCF (arbitrary fluorescence units)) in assay [5] amounted to 140.
Consider `CCc1ccc(Cn2nnc(C(=O)O)c2C(=O)O)cc1`, for which the outcome in assay [1], in assay [4] and in assay [6] was inactive. In addition, the fluorescence, percent of control (lower = inhibition) in assay [2] is 58.5%. The compound further gave a GTP binding, percent of control in assay [3] of 82.3%. In assay [5], this compound registered a GTP binding signal, raw median fluorescence (lower = inhibition) (MCF (arbitrary fluorescence units)) of 30.7.
As to `O=C(O)c1cccc(NCc2ccccc2)c1`, the compound was classed as inactive in assay [1], in assay [4] and in assay [6]. Further, the fluorescence, percent of control (lower = inhibition) in assay [2] came to 65.9%. This compound also returned a GTP binding, percent of control in assay [3] of 86.9%. Further, in assay [5], the GTP binding signal, raw median fluorescence (lower = inhibition) (MCF (arbitrary fluorescence units)) worked out at 38.8.
For `COc1ccc(CC(=O)Nc2ccc(C(=O)Nc3nccs3)cc2)cc1OC`, the compound was called inactive in assay [1], in assay [4] and in assay [6]. In assay [2], this compound gave a fluorescence, percent of control (lower = inhibition) of 36.7%. Further, the GTP binding, percent of control in assay [3] worked out at 75.2%. In assay [5], this compound showed a GTP binding signal, raw median fluorescence (lower = inhibition) (MCF (arbitrary fluorescence units)) of 163.
As for `Oc1c(C(c2ccccn2)N2CCOCC2)ccc2cccnc12` (stereo not given), the call in assay [1], in assay [4] and in assay [6] was inactive. For the same compound, the fluorescence, percent of control (lower = inhibition) in assay [2] was determined as 55.1%. The compound further registered a GTP binding, percent of control in assay [3] of 70.9%. The compound further returned a GTP binding signal, raw median fluorescence (lower = inhibition) (MCF (arbitrary fluorescence units)) in assay [5] of 0.
`O=C(OC(C(=O)NCc1cccs1)c1ccccn1)c1cccs1` (stereo not given): the outcome in assay [1], in assay [4] and in assay [6] was inactive. Further, the fluorescence, percent of control (lower = inhibition) in assay [2] is 83.4%. The compound also came in with a GTP binding, percent of control in assay [3] of 162%. The GTP binding signal, raw median fluorescence (lower = inhibition) (MCF (arbitrary fluorescence units)) in assay [5] turned out to be 175.
As for `CCc1ccc(Sc2cc(C(=O)O)c3ccccc3n2)cc1`, the result in assay [1], in assay [4] and in assay [6] was inactive. Moreover, the fluorescence, percent of control (lower = inhibition) in assay [2] worked out at 57.8%. Moreover, in assay [3], the GTP binding, percent of control turned out to be 86%. This compound also returned a GTP binding signal, raw median fluorescence (lower = inhibition) (MCF (arbitrary fluorescence units)) in assay [5] of 31.
As for `O=C(C[n+]1cccc(CNC(=O)c2ccc(OC(F)F)cc2)c1)Nc1ccccc1Cl`, the result in assay [1], in assay [4] and in assay [6] was inactive. Besides, the fluorescence, percent of control (lower = inhibition) in assay [2] came out at 51.9%. The same compound showed a GTP binding, percent of control in assay [3] of 60.5%. In assay [5], this compound returned a GTP binding signal, raw median fluorescence (lower = inhibition) (MCF (arbitrary fluorescence units)) of 203.

The values are drawn from PubChem BioAssay.
